# According to paper PMC7862700, “An all-to-all approach to the identification of sequence-specific readers for epigenetic DNA modifications on cytosine”:
# Experiments:
# Assay in all cases: DAPPL (digital affinity profiling via proximity ligation, sequencing); 10 mM Tris-HCl pH 7.5, 50 mM NaCl, 1 mM DTT, 4% glycerol, room temperature, 30 min; GST-TFs on glutathione beads, 16-mer random dsDNA library, 0.1% formaldehyde crosslink after washing; high values mean tight binding
# FLI1 = biological target: T1, FLI1 (Homo sapiens, UniProt Q01543 1-452); settings: protein: recombinant; tags: N-terminal GST; dsDNA, one strand shown
# T1 sequence: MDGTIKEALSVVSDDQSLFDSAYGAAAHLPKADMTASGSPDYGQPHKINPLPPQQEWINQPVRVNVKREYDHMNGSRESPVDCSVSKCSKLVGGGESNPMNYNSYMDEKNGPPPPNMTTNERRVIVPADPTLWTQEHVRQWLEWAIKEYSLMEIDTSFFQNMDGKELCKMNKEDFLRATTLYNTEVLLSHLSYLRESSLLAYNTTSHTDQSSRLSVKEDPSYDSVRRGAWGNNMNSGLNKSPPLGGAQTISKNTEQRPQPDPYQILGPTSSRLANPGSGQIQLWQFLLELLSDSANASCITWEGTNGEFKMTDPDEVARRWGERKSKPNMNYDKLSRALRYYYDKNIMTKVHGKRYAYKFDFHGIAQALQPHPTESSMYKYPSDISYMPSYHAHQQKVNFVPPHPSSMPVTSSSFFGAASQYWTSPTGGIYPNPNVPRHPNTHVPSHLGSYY
# How it was run: (§1)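 GST fusions of human transcription factors were expressed in yeast and captured with glutathione beads. Once given DNA barcodes and pooled alongside a tag-only sample, they were incubated for 30 min at room temperature with 200 nmole of a random double-stranded 16-mer DNA library in Tris/NaCl/DTT/glycerol buffer, then washed, crosslinked (0.1% formaldehyde), proximity-ligated, PCR-amplified and sequenced on an Illumina NextSeq500. The binding signal of each hexamer is its read frequency for a factor divided by its frequency for the tag-only sample.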
# ELK1 = biological target: T2, ELK1 (Homo sapiens, UniProt P19419 1-428); settings: protein: recombinant; tags: N-terminal GST; dsDNA, one strand shown
# T2 sequence: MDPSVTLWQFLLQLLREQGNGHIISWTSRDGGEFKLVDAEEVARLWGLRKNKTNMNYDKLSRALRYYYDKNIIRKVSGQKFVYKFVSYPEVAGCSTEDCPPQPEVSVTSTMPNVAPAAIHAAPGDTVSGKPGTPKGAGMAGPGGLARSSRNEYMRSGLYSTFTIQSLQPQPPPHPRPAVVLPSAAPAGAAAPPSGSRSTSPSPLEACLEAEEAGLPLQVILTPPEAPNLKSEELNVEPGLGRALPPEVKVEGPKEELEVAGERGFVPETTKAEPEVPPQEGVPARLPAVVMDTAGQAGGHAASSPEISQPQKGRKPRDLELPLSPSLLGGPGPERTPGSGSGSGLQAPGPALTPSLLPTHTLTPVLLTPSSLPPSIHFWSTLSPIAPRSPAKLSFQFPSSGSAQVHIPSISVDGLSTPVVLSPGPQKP
# How it was run: as §1
# GABPA = biological target: T3, GABPA (Homo sapiens, UniProt Q06546 1-454); settings: protein: recombinant; tags: N-terminal GST; dsDNA, one strand shown
# T3 sequence: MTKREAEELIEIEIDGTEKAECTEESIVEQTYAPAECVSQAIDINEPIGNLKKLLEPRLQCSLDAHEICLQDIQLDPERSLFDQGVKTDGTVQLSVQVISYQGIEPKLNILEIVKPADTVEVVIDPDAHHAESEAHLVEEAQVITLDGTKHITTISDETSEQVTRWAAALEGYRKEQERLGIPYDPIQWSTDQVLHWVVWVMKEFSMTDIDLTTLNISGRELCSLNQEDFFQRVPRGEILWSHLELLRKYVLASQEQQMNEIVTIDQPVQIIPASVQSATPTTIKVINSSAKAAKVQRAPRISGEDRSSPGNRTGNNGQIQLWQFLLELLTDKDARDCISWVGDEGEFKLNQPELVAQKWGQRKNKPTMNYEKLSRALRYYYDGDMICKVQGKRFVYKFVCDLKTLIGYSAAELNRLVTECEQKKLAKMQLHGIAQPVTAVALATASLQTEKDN
# How it was run: as §1
# ERG = biological target: T4, ERG (Homo sapiens, UniProt P11308 1-479); settings: protein: recombinant; tags: N-terminal GST; dsDNA, one strand shown
# T4 sequence: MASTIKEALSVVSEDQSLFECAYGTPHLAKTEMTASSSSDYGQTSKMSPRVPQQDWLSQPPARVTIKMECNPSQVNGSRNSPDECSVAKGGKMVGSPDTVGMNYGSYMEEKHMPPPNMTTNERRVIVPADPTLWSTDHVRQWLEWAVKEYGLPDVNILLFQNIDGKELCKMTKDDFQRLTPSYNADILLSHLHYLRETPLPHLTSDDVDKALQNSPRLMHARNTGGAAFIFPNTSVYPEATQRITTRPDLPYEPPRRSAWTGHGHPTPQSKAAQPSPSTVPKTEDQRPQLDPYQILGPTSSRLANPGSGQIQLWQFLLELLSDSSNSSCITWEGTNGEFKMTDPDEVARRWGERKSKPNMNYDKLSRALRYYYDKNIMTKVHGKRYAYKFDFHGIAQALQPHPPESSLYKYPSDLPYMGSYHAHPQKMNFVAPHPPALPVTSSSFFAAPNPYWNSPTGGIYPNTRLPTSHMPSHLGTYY
# How it was run: as §1
# ELF1 = ELF1 (Homo sapiens, UniProt P32519 1-619); settings: protein: recombinant; tags: N-terminal GST; dsDNA, one strand shown
# ELF1, sequence (P32519 whole entry): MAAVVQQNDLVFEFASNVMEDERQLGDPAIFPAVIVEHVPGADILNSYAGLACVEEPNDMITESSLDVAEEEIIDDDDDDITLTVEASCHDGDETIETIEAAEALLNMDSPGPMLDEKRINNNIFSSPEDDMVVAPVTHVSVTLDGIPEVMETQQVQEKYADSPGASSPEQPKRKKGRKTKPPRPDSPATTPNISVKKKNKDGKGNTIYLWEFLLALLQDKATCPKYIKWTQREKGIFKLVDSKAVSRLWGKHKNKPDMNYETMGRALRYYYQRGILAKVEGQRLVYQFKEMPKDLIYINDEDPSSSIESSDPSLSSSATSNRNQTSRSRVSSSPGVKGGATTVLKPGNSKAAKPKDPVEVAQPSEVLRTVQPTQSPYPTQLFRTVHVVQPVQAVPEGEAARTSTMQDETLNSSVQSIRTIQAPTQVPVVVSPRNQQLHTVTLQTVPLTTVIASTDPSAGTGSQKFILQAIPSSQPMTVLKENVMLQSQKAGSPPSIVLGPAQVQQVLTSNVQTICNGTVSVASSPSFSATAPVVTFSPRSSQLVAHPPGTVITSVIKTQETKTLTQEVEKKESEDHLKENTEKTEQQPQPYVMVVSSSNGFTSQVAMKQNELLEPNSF
# How it was run: as §1
# EHF = biological target: T5, EHF (Homo sapiens, UniProt Q9NZC4 1-300); settings: protein: recombinant; tags: N-terminal GST; dsDNA, one strand shown
# T5 sequence: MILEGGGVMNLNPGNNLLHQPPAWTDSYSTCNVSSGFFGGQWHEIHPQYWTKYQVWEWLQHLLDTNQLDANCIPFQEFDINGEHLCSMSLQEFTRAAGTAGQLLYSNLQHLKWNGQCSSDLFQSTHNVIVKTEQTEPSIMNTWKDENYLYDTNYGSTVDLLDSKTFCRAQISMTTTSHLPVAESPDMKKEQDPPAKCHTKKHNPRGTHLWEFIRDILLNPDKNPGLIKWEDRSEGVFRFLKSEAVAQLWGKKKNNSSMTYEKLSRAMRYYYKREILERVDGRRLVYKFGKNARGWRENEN
# How it was run: as §1
# SPI1 = SPI1 (Homo sapiens, UniProt P17947 1-270); settings: protein: recombinant; tags: N-terminal GST; dsDNA, one strand shown
# How it was run: as §1
# SPIB = SPIB (Homo sapiens, UniProt Q01892 1-262); settings: protein: recombinant; tags: N-terminal GST; dsDNA, one strand shown
# SPIB, sequence (Q01892 whole entry): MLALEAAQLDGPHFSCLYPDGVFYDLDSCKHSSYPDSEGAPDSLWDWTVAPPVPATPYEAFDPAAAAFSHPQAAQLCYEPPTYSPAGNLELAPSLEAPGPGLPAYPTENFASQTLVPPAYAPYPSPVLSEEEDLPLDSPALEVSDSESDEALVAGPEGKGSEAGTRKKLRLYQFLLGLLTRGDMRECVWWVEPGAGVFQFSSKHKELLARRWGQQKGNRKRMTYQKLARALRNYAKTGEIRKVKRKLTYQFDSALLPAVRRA
# How it was run: as §1
# ELK3 = biological target: T6, ELK3 (Homo sapiens, UniProt P41970 1-407); settings: protein: recombinant; tags: N-terminal GST; dsDNA, one strand shown
# T6 sequence: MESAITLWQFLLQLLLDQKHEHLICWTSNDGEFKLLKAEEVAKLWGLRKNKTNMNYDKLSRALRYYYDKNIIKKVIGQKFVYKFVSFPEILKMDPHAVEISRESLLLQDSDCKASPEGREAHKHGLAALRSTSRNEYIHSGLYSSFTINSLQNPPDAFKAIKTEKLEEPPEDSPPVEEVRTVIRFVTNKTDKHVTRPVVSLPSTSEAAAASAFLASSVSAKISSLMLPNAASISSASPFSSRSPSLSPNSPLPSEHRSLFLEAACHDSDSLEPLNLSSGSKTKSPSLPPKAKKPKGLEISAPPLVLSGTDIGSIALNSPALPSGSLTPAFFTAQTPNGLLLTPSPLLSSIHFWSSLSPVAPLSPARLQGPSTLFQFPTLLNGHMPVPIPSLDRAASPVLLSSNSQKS
# How it was run: as §1
# FEV = biological target: T7, FEV (Homo sapiens, UniProt Q99581 1-238); settings: protein: recombinant; tags: N-terminal GST; dsDNA, one strand shown
# T7 sequence: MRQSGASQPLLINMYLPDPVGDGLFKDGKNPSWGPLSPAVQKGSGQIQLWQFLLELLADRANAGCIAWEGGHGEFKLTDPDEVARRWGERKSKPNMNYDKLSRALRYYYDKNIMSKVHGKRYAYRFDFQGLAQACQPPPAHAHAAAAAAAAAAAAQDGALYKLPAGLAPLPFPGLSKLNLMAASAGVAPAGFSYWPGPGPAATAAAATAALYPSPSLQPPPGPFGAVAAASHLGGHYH
# How it was run: as §1
# ETV5 = ETV5 (Homo sapiens, UniProt P41161 1-510); settings: protein: recombinant; tags: N-terminal GST; dsDNA, one strand shown
# ETV5, sequence (P41161 whole entry): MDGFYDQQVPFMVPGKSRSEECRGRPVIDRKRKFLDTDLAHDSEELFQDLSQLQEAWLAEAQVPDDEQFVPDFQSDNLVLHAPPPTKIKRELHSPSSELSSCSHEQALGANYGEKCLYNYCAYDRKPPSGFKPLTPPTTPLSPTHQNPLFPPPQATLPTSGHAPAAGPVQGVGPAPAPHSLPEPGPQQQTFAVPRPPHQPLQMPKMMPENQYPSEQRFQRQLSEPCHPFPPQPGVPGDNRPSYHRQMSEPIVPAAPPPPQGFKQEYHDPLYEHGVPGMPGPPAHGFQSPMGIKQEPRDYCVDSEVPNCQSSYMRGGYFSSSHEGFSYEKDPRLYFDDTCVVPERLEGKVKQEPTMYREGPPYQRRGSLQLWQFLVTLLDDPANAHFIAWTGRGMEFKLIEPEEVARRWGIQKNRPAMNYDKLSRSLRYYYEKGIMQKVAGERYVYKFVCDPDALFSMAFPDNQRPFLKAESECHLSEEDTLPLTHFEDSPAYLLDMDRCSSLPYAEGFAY
# How it was run: as §1
# HSF1 = HSF1 (Homo sapiens, UniProt Q00613 1-529); settings: protein: recombinant; tags: N-terminal GST; chain copies: 3; dsDNA, one strand shown
# HSF1, sequence (Q00613 whole entry): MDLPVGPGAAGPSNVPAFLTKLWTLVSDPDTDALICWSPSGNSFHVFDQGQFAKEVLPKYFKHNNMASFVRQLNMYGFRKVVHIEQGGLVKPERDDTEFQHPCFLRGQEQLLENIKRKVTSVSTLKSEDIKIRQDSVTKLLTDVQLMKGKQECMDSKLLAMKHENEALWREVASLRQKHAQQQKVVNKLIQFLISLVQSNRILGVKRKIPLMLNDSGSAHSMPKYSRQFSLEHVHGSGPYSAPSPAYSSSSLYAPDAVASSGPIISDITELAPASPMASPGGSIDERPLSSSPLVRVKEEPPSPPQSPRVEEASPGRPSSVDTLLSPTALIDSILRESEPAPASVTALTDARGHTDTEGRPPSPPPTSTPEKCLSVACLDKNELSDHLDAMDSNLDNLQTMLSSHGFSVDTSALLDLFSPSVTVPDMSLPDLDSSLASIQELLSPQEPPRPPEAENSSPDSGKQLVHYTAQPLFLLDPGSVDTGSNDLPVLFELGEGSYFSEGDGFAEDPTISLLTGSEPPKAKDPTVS
# How it was run: as §1
# SPIC = biological target: T8, SPIC (Homo sapiens, UniProt Q8N5J4 1-248); settings: protein: recombinant; tags: N-terminal GST; dsDNA, one strand shown
# T8 sequence: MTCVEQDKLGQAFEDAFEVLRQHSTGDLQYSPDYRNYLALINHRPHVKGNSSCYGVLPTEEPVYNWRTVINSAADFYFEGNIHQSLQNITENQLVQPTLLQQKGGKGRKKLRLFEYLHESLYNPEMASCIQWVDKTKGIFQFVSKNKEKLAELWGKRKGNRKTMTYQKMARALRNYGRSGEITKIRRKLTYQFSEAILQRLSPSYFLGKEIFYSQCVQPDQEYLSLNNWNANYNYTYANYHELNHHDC
# How it was run: as §1
# ELF4 = ELF4 (Homo sapiens, UniProt Q99607 1-663); settings: protein: recombinant; tags: N-terminal GST; dsDNA, one strand shown
# ELF4, sequence (Q99607 whole entry): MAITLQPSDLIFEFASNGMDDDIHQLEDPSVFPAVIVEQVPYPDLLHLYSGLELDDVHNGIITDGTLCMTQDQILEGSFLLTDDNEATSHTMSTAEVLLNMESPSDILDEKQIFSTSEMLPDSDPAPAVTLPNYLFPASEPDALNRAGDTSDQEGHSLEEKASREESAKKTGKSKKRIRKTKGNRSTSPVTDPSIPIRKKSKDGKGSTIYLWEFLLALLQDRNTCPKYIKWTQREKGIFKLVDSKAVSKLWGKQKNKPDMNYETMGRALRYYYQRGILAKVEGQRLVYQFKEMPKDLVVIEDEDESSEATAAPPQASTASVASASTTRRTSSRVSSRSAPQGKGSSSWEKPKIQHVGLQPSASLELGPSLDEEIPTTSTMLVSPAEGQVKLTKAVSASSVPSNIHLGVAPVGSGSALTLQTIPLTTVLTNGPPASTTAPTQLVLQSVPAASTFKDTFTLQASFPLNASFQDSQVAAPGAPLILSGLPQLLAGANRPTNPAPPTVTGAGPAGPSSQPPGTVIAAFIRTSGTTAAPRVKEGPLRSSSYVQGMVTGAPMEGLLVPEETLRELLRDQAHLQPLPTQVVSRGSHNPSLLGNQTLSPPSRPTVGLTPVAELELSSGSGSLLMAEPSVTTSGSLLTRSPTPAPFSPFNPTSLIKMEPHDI
# How it was run: as §1
# ELK4 = biological target: T9, ELK4 (Homo sapiens, UniProt P28324-2 1-405); settings: protein: recombinant; tags: N-terminal GST; dsDNA, one strand shown
# T9 sequence: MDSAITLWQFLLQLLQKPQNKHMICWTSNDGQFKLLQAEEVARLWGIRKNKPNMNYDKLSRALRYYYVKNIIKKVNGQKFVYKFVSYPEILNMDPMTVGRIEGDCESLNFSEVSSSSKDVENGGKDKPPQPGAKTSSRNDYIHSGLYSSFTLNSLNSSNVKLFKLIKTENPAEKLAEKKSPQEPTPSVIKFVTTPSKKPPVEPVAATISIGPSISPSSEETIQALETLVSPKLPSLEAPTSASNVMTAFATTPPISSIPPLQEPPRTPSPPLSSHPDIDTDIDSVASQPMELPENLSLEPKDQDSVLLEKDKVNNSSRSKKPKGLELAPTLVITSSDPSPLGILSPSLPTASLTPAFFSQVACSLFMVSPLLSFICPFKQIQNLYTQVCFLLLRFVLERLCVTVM
# How it was run: as §1
# ETV2 = biological target: T10, ETV2 (Homo sapiens, UniProt O00321 1-342); settings: protein: recombinant; tags: N-terminal GST; dsDNA, one strand shown
# T10 sequence: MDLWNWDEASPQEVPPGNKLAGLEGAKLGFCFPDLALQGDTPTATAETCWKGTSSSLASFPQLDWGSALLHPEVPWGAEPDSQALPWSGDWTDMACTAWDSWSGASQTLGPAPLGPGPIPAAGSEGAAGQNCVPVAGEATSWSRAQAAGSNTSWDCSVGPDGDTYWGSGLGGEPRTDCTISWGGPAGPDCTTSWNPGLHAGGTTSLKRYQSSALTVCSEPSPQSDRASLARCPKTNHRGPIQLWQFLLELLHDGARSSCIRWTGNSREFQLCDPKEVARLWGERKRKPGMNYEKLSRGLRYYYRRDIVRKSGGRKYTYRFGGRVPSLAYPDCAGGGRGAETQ
# How it was run: as §1
# ELF3 = biological target: T11, ELF3 (Homo sapiens, UniProt P78545 1-371); settings: protein: recombinant; tags: N-terminal GST; dsDNA, one strand shown
# T11 sequence: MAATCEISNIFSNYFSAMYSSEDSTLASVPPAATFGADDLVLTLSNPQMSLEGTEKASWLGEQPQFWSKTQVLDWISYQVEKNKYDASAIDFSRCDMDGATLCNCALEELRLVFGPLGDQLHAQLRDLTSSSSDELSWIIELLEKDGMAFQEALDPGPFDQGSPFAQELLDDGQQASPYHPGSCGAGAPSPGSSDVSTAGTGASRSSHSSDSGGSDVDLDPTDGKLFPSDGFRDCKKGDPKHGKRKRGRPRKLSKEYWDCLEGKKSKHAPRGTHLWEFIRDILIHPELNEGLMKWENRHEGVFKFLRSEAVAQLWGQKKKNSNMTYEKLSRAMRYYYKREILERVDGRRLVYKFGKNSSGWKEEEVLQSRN
# How it was run: as §1
# CRX = CRX (Homo sapiens, UniProt O43186 1-299); settings: protein: recombinant; tags: N-terminal GST; dsDNA, one strand shown
# CRX, sequence (O43186 whole entry): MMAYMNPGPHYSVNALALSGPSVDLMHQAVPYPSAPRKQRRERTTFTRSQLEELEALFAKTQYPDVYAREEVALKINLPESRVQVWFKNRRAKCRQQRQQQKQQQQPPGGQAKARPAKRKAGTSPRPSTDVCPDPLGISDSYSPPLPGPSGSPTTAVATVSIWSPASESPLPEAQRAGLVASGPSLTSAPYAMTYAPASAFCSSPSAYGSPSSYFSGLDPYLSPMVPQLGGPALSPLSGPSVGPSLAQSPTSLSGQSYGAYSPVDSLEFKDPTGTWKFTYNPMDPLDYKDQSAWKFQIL
# How it was run: as §1
# ETV1 = ETV1 (Homo sapiens, UniProt P50549 1-477); settings: protein: recombinant; tags: N-terminal GST; dsDNA, one strand shown
# ETV1, sequence (P50549 whole entry): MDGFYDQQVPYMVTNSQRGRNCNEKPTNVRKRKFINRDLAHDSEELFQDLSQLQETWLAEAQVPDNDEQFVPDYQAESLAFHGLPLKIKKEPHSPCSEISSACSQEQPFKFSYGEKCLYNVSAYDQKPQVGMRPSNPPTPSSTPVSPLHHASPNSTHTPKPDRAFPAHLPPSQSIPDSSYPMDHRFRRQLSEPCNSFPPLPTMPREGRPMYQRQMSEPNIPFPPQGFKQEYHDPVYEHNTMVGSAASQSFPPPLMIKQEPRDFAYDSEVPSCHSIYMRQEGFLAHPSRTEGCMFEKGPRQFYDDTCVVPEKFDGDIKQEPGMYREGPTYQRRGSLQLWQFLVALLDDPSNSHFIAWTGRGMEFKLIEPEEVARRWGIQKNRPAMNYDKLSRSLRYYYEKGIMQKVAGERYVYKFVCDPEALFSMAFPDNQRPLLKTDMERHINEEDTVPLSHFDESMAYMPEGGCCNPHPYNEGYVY
# How it was run: as §1
sequence,measurement,setting,value
CAACTC,binding signal,FLI1,"1.37 fold enrichment (6-mer frequency, TF over GST control)"
same,binding signal,ELK1,"1.23 fold enrichment (6-mer frequency, TF over GST control)"
same,binding signal,GABPA,"1.3 fold enrichment (6-mer frequency, TF over GST control)"
same,binding signal,ERG,"1.28 fold enrichment (6-mer frequency, TF over GST control)"
same,binding signal,ELF1,"1.34 fold enrichment (6-mer frequency, TF over GST control)"
same,binding signal,EHF,"1.19 fold enrichment (6-mer frequency, TF over GST control)"
same,binding signal,SPI1,"1.31 fold enrichment (6-mer frequency, TF over GST control)"
same,binding signal,SPIB,"1.22 fold enrichment (6-mer frequency, TF over GST control)"
same,binding signal,ELK3,"1.3 fold enrichment (6-mer frequency, TF over GST control)"
same,binding signal,FEV,"1.23 fold enrichment (6-mer frequency, TF over GST control)"
same,binding signal,ETV5,"1.22 fold enrichment (6-mer frequency, TF over GST control)"
same,binding signal,HSF1,"1.12 fold enrichment (6-mer frequency, TF over GST control)"
same,binding signal,SPIC,"1.33 fold enrichment (6-mer frequency, TF over GST control)"
same,binding signal,ELF4,"1.27 fold enrichment (6-mer frequency, TF over GST control)"
same,binding signal,ELK4,"1.2 fold enrichment (6-mer frequency, TF over GST control)"
same,binding signal,ETV2,"1.3 fold enrichment (6-mer frequency, TF over GST control)"
same,binding signal,ELF3,"1.24 fold enrichment (6-mer frequency, TF over GST control)"
same,binding signal,CRX,"1.01 fold enrichment (6-mer frequency, TF over GST control)"
same,binding signal,ETV1,"1.18 fold enrichment (6-mer frequency, TF over GST control)"
